Bioassay records as filed in PubChem.
The list is not random: actives were taken first. Their share in the collection is about 2.1%.
aSyn yeast inh – inhibitors of alpha-synuclein toxicity in yeast; Yeast expressing alpha-synuclein, growth rescue, BacTiter-Glo, 24 h; Potency, µM (titrated, usually from 46.1 µM), most hits filed as activators; hit rate 0.14% among 370,000; note: nearly all actives have a fitted effect of over 65% in size
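Galactose-induced alpha-syn yeast (OD600=0.02, raffinose-pregrown) + pinned cpd, 24 hr, 30 deg C; growth by BacTiter-Glo luminescence. Growth restoration scores as activation.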
FUS suppressor – rescues growth of FUS-expressing yeast; hit rate 0.24% among 390,000; Potency, µM (doses to about 76.6 µM), actives largely listed as activators; S. cerevisiae FUS-expressing, growth rescue, OD600, 24 h; note: nearly all actives have a fitted effect of over 55% in size
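Galactose (2%) drives FUS expression in yeast precultured in raffinose; seeding density OD 0.005. Test compounds incubated 24hr at 30C and 99% humidity before absorbance at 600 nm was measured.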
Abeta yeast res – A-beta toxicity reversal in yeast. yeast expressing A-beta42, growth rescue, OD600, 48 h; response scale: 0% DMSO, 100% iron-clioquinol control. Potency, µM (highest dose often 46.1 µM), usual class: activators. hit rate 0.063% among 410,000; note: nearly all actives have a fitted effect of over 55% in size
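Yeast growth medium received pinned compounds, then yeast cells expressing toxic A-beta were added; plates incubated at 30 C for 48 hr. Growth read as absorbance at 600 nm, normalized to DMSO and equimolar FeCl3 plus clioquinol controls.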
TDP-43 yeast inh – inhibitors of TDP-43 toxicity in yeast; TDP-43 expressing yeast growth rescue, BacTiter-Glo, 24 h; Potency, µM (top dose mostly 46.1 µM), usual class: activators; hit rate 1.8% among 410,000; AID 652104; note: nearly all actives have a fitted effect of over 50% in size
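Yeast cells expressing TDP-43 under galactose induction are exposed to compounds for 24 hr at 30 deg C. BacTiter-Glo luminescence measures growth, so protective compounds score as activators.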
Hits are given with their value; n = inactive; u = inconclusive; x = no result shown; [ ] = another dose, or the depositor's remark. Calls come from the whole dose curve; as a rule, active = well fitted curve in the direction sought with a large enough effect; inconclusive = small, poorly fitted or top-dose-only effect, or another doubt; inactive = no such curve, though single readings can be large; an effect the other way counts as inactive or inconclusive.

SMILES	aSyn yeast inh	FUS suppressor	Abeta yeast res	TDP-43 yeast inh
CCc1cc(=O)oc2cc3oc(C)c(C)c3cc12	n	n	n	3.5µM
CCOc1cc(C2C(C(C)=O)=C(O)C(=O)N2CCc2c[nH]c3ccccc23)ccc1O (stereo unspecified)	n	u	n	n
CC(C)N1CCC(NC(=O)NC2CCCCC2)CC1	n	n	n	n
COC(=O)c1ccccc1N=Nc1c(C)noc1C	n	n	n	n
CC(C)c1ccc(/C=C/C2=NNC(=O)CC2)cc1	n	n	n	11µM
COc1cccc(Cc2nc3ccccc3nc2SCC(=O)N2CCN(c3ccccc3)CC2)c1	x	n	n	n
COc1cc(OC)cc(C(=O)NNc2nc3cc4c(cc3s2)OCO4)c1	n	n	n	10µM
O=C(CCSc1ccccc1Cl)Nc1cccc([N+](=O)[O-])c1	n	n	n	18µM
Cc1ccc(-c2nc(C(=O)NCc3ccccc3Cl)c3n2CCCCC3)cc1	n	u	n	35.5µM
CC1(C(=O)Nc2cccc3c2CCCC3)CCN1C(=O)c1cccc(F)c1 (stereo unspecified)	n	n	n	28µM
Cc1cc(C)cc(NS(=O)(=O)c2ccc(-c3cnc(C4CC4)o3)cc2)c1	u	u	n	u
COc1ccc(-c2nc(CSCC(=O)N3CCN(C)CC3)c(C)o2)cc1OC	n	n	n	n
COc1cc(/C=C/c2ccc(O)cc2)cc(OC)c1	n	n	n	28µM
Cn1nnc(C(O)CNCc2ccc(Cl)cc2)n1 (stereo unspecified)	n	n	n	n
CCOC(=O)c1ccccc1NC(=S)N1CCC(C)CC1	n	n	n	11µM
CCCCNC(=O)CSc1nc2nc(C)c(Cc3c(F)cccc3Cl)c(C)n2n1	x	n	n	n
COc1cc(C2C3C(C)N(C)C(=O)N(C)C3N(C)C(=O)N2C)ccc1O (stereo unspecified)	n	n	n	n
CCc1ccc(-c2ccc(C(=O)O)cc2)nc1	n	n	n	35µM
O=C(C1CCCN(S(=O)(=O)c2cccc3nonc23)C1)N1CCN(c2ccccc2Cl)CC1 (stereo unspecified)	n	n	n	35µM
COc1cc(-c2cc(=O)c3c(O)c(OC)c(OC)c(OC)c3o2)cc(OC)c1OC	25µM	n	n	n
O=C(Cn1cc(C(=O)C2CCCCC2)c2ccccc21)NCC1CCCO1 (stereo unspecified)	n	n	n	n[9.22 µM]
CCc1ccccc1NC(=O)CSc1nnc(COc2ccccc2Cl)o1	x	n	n	16µM
COc1cccc(C(=O)N2c3ccccc3Sc3ccccc32)c1	n	n	n	22µM
CN1/C(=C\C(=O)COC(=O)c2ccccc2O)C(C)(C)c2ccccc21	n	n	n	n
CCCNC(=O)CS(=O)(=O)Cc1nc(-c2ccccc2C)oc1C	n	n	n	n
SMILES	aSyn yeast inh	FUS suppressor	Abeta yeast res	TDP-43 yeast inh
Cc1cc2n(n1)C(c1ccsc1)Nc1ccccc1-2 (stereo unspecified)	n	n	n	8.9µM
C[C@H]1CCCCO[C@@H](CN(C)S(=O)(=O)c2ccc(Cl)cc2)[C@@H](C)CN([C@@H](C)CO)C(=O)c2cc(NS(=O)(=O)c3ccccc3)ccc2O1	n	n	n	n
COc1ccccc1CNC(=O)COC(=O)Cc1cccs1	n	n	n	n
Cc1ccc(NC(=O)N2CC3CCCN3c3ccccc32)cc1Cl (stereo unspecified)	x	n	n	u
COc1ccc(C(=O)N2CC3(CC(c4cccc(NC(=O)COc5ccc(Cl)cc5)c4)=NO3)C[C@@H]2C(N)=O)cc1 (stereo partly specified)	n	35.5µM	n	n
CC1CCN(C(=O)Cn2cc(SCC(=O)NCC3CCCO3)c3ccccc32)CC1 (stereo unspecified)	n	n	n	n
CCOC(=O)CC1(NC(=O)c2cc(COc3c(F)cccc3F)on2)CCCCC1	n	n	n	n
CCCOC(=O)c1ccc(NC(=O)COC(=O)C2CCN(c3ccc(C(F)(F)F)cn3)CC2)cc1	n[1.84 µM]	n	n	u
Cc1nn(C)c(C)c1S(=O)(=O)N1CCC(C(=O)Nc2ccc3c(c2)OCCO3)CC1	n	n	n	n
CC(=O)Nc1ccc(Oc2sc(C(=O)c3ccccc3)c(N)c2C#N)cc1	n	n	n	n
Cc1ccc(C)c(NS(=O)(=O)c2cc(C(=O)N3CCc4ccccc4C3)ccc2Cl)c1	16µM	u	n	n
NC(=O)c1ccc(Oc2ccc(-c3nnco3)cc2)c([N+](=O)[O-])c1	n	n	n	n
CCN1CCN(C(=O)CS(=O)(=O)Cc2nc(-c3ccccc3C)oc2C)CC1	n	n	n	n
CNC(=O)c1ccc(-c2sc3nc(N4CCOCC4)c4c(c3c2N)CC(C)(C)OC4)o1	n	n	n	n
CSC1=NCCN1C(=O)Cc1ccc(-c2ccccc2)cc1	u	u	n	u
O=C(CCS(=O)(=O)c1cc(Br)cc2c1N(C(=O)C1CC1)CC2)NCc1ccc(Cl)cc1	x	28µM	n	n
CCN(CC)c1nc(C(N)=O)cc(-c2ccccc2)n1	20µM	n	n	n
O=C(c1cnccn1)N1CCc2c([nH]c3ccccc23)C1c1cccc(Cl)c1 (stereo unspecified)	u	u	n	17.8µM
COc1ccc(/C=C2\SC(=Nc3ccccc3Cl)NC2=O)c(OC)c1	n	n	n	n
CCOC(=O)N1CCN(S(=O)(=O)c2ccc(OC)c3ccccc23)CC1	n	n	u	13µM
Cn1c(SCc2ccccc2Cl)nnc1-c1cnccn1	n	n	n	11µM
CN(CCNC(=O)c1cc2c(=O)n(C)c3ccccc3c2n1C)Cc1ccccc1	u	n	n	n
O=[N+]([O-])c1cc(S(=O)(=O)Nc2ccc(Cl)cc2)ccc1N/N=C/c1ccncc1	n	n	n	n
CSc1ccc(Cc2ccc(Cl)cc2Cl)nn1	n	n	n	11µM
COc1ccc(NC(=O)CC(C)c2ccccc2)c([N+](=O)[O-])c1 (stereo unspecified)	n	n	n	n
SMILES	aSyn yeast inh	FUS suppressor	Abeta yeast res	TDP-43 yeast inh
O=C(Cc1ccccc1)c1ccc(O)cc1	n	n	u	n
O=c1oc([C@@H](O)c2ccccc2)cc2ccccc12	n	n	n	n
CCCC(=O)Nc1nc(C)c(-c2csc(Nc3ccc(Cl)cc3)n2)s1	n	u	n	14µM
CCN(CC)CCN(Cc1cc2cc3c(cc2[nH]c1=O)OCO3)C(=S)NCCCOC	n	n	n	n
O=C(O)c1cccc(N/N=C/c2ccc(F)c(F)c2)c1	n	n	n	25µM
CCC(=O)N1CCc2cc(S(=O)(=O)NCCC(=O)Nc3ccccc3C)ccc21	n	n	n	u
CC1(Cc2ccccc2OC(F)(F)F)C(=O)Nc2ccc(S(=O)(=O)NC3CCCCC3)cc21 (stereo unspecified)	n	n	n	n
CS(=O)(=O)c1ccc(C(=O)OCc2nnc(-c3ccc(Cl)cc3)o2)cc1[N+](=O)[O-]	n	u	n	18µM
N#Cc1ccc(NC(=O)c2sc3cc(C(F)(F)F)cnc3c2-c2cccs2)cc1	n	n	n	n
Cc1nc2scc(C)n2c(=O)c1S(=O)(=O)Nc1ccc(N2CCN(S(C)(=O)=O)CC2)cc1	u	n	u	16µM
COc1ccc(OC)c(NC(=O)Nc2c(O)ccc3ccccc23)c1	n	n	n	n
